Shown are actives, neighbours in structure and some others; about 3.7% of the full set was active somewhere.
Nrf2 activator – qHTS of Nrf2 Activators; Potency, µM (top dose mostly 46.1 µM), for the others: at the highest dose activation, most hits filed as activators; AREc32 ARE-luciferase reporter (MCF7-derived line), luminescence, 24 h; hit rate 0.31% among 410,000; AID 624171, 2012; further: potency means the concentration at half of the fitted maximal effect; % of control where 0% means no effect; nearly all actives have a fitted effect of over 65% in size
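ARE-driven firefly luciferase activity in AREc32 cells measured after a 24 hr compound exposure at 37 deg C, using Steady-Glo reagent and a 30 min room-temperature hold.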
Nrf2 block – Nrf2 qHTS screen for inhibitors. A549 ARE-Fluc reporter, luciferase luminescence, 18-24 h. Potency, µM (series often up to 46 µM), for inactives: at the top dose activity change, negative = inhibition, usual class: inhibitors. hit rate 2.1% among 360,000; further: potency means the concentration at half of the fitted maximal effect; on the % scale 0 is the no-effect control and ±100 the full control effect; nearly all actives have a fitted effect of over 60% in size
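Reporter: ARE-Fluc in A549. Exposure: 18-24 h, 37 °C, 5% CO2, 5% FBS OPTI-MEM. Readouts: fluorescent cytotoxicity (CellTiter-Fluor), then luminescent Nrf2 signal after BugLite.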
A549 tox-1 – Nrf2 qHTS screen for inhibitors: counterscreen for cytotoxicity; A549 ARE-Fluc cells, CellTiter-Fluor viability, 18-24 h; Potency, µM (doses to about 46 µM), inactives show top-dose activity change, negative = cytotoxicity, actives largely listed as inhibitors; hit rate 0.16% among 390,000; AID 504648, 2011; further: potency means the concentration at half of the fitted maximal effect; on the % scale 0 is the no-effect control and ±100 the full control effect
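A549 ARE_Fluc cells in 5% FBS OPTI-MEM were exposed to compounds in concentration-response for 18-24 h at 37 deg C. Viability was read by CellTiter-Fluor fluorescence (Ex 405/Em 525) after 30 min, before the luciferase read.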
miR-21 act – qHTS Assay for Modulators of miRNAs and/orActivators of miR-21 | 340,000 tested, under 10 active | Potency, µM (top dose mostly 38.3 µM), inactives show top-dose activity change, positive = activation, actives largely listed as activators | AID 2288, 2010 | HeLa miR-21 FLuc reporter, luciferase, 48 h;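 further: % of control where 0% means no effect; miR-21 action dims this reporter so a rising signal means less miR-21 action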
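HeLa cells endogenously expressing miR-21, stably carrying CMV-driven firefly luciferase with a downstream miR-21 binding site, 2000 cells/well. Titrations up to approximately 40 uM, 48 hours; luciferase luminescence read.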
ClpP mod – qHTS Assay for Activators of ClpP | purified B. subtilis ClpP, FRET peptide cleavage, 20 min | Potency, µM (titrated, usually from 57.5 µM), for the others: top-dose activity change, negative = active | hit rate 1.9% among 340,000 | ATP-dependent Clp protease proteolytic subunit (Bacillus subtilis (strain 168)), P80244; active means well fitted falling curve with a large enough effect; inconclusive means small, poorly fitted or top-dose-only effect; inactive means no such curve, though single readings can be large or run the other way; further: potency means the concentration at half of the fitted maximal effect; the source files actives as falling curves though it sought activators and does not explain the sign; nearly all actives have a fitted effect of over 65% in size
Target sequence (P80244 whole entry, looked up): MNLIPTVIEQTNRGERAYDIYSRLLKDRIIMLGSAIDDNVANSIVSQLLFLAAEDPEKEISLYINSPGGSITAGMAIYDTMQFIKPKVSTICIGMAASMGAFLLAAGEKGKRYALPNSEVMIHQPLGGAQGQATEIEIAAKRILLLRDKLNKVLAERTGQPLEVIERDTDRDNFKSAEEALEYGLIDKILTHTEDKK
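FRET quenching reversal measured ClpP activation: 10 microg/mL B. subtilis ClpP at pH 8 with the FRET-FV decapeptide, read at 430 nm after 320 nm excitation. The 20-min minus 0-min signal was scaled between DMSO/no-enzyme wells and ADEP (5.8 microM final).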
IL2 activator – qHTS of IL-2 Activators; IL-2 activation reporter assay, cell-based qHTS; stimulated with anti-CD3/CD4/CD28 beads; in transgenic mouse T cells; activation, % (series mostly up to about 46 µM); hit rate 0.065% among 360,000; AID 652025, 2013; in the data active means activation above about 50%; inconclusive means mostly about 30% to 49%; further: 0% is about no effect
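Readout: EGFP and DsRed signals by fluorescent plate cytometry. Unstimulated transgenic mouse T cells received compound 60 min before antibody-bead stimulation, then incubated 18 h at 37 degrees C.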
FLuc counter 3 – Nrf2 qHTS screen for inhibitors: Purified Fluc Biochemical Counterscreen for Hit Validation; shares compounds with Nrf2 block; purified firefly luciferase, luminescence inhibition; Potency, µM (top dose mostly 57.5 µM), for inactives: at the top dose activity change, negative = inhibition, usual class: inhibitors; hit rate 4% among 1,400; AID 720522, 2013; further: potency means the concentration at half of the fitted maximal effect; on the % scale 0 is the no-effect control and ±100 the full control effect; nearly all actives have a fitted effect of over 65% in size
Target sequence (P08659 whole entry, looked up): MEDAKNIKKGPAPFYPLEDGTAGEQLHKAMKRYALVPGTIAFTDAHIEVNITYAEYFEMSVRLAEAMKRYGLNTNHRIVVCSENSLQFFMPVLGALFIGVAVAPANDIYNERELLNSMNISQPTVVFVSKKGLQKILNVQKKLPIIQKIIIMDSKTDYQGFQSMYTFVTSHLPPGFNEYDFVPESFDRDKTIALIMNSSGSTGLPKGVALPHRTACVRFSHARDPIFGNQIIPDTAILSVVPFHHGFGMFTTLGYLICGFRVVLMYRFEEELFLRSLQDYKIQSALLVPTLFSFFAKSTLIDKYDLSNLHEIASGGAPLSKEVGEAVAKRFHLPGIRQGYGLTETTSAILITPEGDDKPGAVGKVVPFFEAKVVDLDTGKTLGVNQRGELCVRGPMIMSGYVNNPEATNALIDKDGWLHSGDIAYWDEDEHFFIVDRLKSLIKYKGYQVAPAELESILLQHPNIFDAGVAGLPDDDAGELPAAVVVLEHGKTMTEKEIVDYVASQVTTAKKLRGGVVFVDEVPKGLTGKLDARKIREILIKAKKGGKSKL
A549 tox-2 – Nrf2 qHTS screen for inhibitors: A549 ARE-Fluc Cytotoxicity Counterscreen for Hit Validation; AID 720523, 2013; shares compounds with Nrf2 block; Potency, µM (top dose mostly 46.1 µM), for inactives: at the top dose activity change, negative = cytotoxicity, most hits filed as inhibitors; A549 ARE-Fluc cells, cytotoxicity counterscreen; hit rate 2% among 1,400;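 further: potency means the concentration at half of the fitted maximal effect; cells exposed to compounds for 18 to 24 hours; on the % scale 0 is the no-effect control and ±100 the full control effect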
ARE-Fluc inh – Nrf2 qHTS screen for inhibitors: Nrf2 A549 ARE-Fluc Confirmation Assay for Hit Validation | shares compounds with Nrf2 block | Potency, µM (top dose mostly 46.1 µM), without a hit: at the top dose activity change, negative = inhibition, usual class: inhibitors | A549 ARE-firefly luciferase reporter, luminescence | AID 720524, 2013 | hit rate 74% among 1,400; further: potency means the concentration at half of the fitted maximal effect; on the % scale 0 is the no-effect control and ±100 the full control effect; nearly all actives have a fitted effect of over 65% in size
Numbers without * were called inactive; ? = inconclusive; . = no result shown. Unless noted, the call rests on the fitted dose curve; in most records, active means well fitted curve in the direction sought with a large enough effect; inconclusive means small, poorly fitted or top-dose-only effect, or another doubt; inactive means no such curve, though single readings can be large; an effect the other way counts as inactive or inconclusive.

SMILES | Nrf2 activator | Nrf2 block | A549 tox-1 | miR-21 act | ClpP mod | IL2 activator | FLuc counter 3 | A549 tox-2 | ARE-Fluc inh
CCOc1ccc(-c2nc(Cn3c(=O)cc(-c4ccccc4)c4c(C)nn(C)c43)c(C)o2)cc1 | 1% | 5.8µM* | 9% | -19% | -6% | . | 0% | -3% | 14%
Cn1cc(/C=C/c2cc[n+](C)cc2)c2cc(F)ccc21 | 8% | 1.6µM* | ? | ? | 1% | 206* | 1% | -26% | 1.6µM*
C[C@]12c3[nH]c4ccccc4c3CCN1C(=O)C(CC(=O)NCC13CC4CC(CC(C4)C1)C3)C[C@@H]2C(=O)N1CCOCC1 (stereo partly specified) | 6% | -14% | 0% | . | -2% | -1 | . | . | .
CN(Cc1ccccc1)C1=CC(=[N+]2CCCCC2)CC(C)(C)C1 | 0% | 4.6µM* | ? | ? | -4% | -3 | 3% | -27% | 0.82µM*
COc1ccc(CNC(=O)c2cccc(S(=O)(=O)N3CCN(c4ccc(F)cc4)CC3)c2)cc1 | 0% | ? | -8% | . | -1% | -1 | . | . | .
O=C(O)CSc1cc(NS(=O)(=O)c2ccc(Br)cc2)c2ccccc2c1O | 0% | 2.3µM* | -16% | 27% | 51% | -3 | 12µM* | -4% | -8%
CC(C)(C)c1ccccc1Nc1nc(C#N)nc(NC2CCCC2)n1 | . | ? | -29% | . | . | . | . | . | .
O=C(CNc1cccc2ccccc12)N/N=C/c1ccc[nH]1 | 4% | 3.7µM* | -8% | 14% | . | 0 | ? | -18% | 2.9µM*
CCOC(=O)c1ccc(S(=O)(=O)NNC(=O)c2ccc3c(c2)nc(C)n3CC)cc1 | -1% | -12% | 2% | -3% | 0% | 0 | . | . | .
O=c1[nH]c(SCc2ccc(F)cc2)nc2c1CCCC2 | 0% | ? | -1% | -3% | 2% | . | . | . | .
Nc1ncnc2c(C3OC(CO)C(O)C3O)c[nH]c12 (stereo unspecified) | 0% | 0.23µM* | ? | . | -3% | -3 | 2% | ? | 0.1µM*
COc1ccc(-c2cc(C(=O)O)n(Cc3ccccc3)n2)cc1 | 0% | -19% | -4% | -11% | -12% | . | . | . | .
Cc1ccc2oc3c(c(=O)c2c1)C(c1ccccc1F)N(CCCN(C)C)C3=O (stereo unspecified) | 6% | ? | 0% | -20% | -17% | . | . | . | .
O=C(OCC#CCSc1nnc(-c2cccc3ccccc23)o1)c1ccc(SC(F)(F)F)cc1 | . | -10% | 2% | . | . | . | . | . | .
CC(=O)Nc1cccc(-c2cnc(N)c(C(=O)c3cccnc3)n2)c1 | -4% | 5.2µM* | ? | . | -13% | 0 | -14% | -23% | .
COc1ccccc1-c1nnc(NC(=O)C(C)Sc2nncn2C)s1 (stereo unspecified) | ? | -15% | -4% | -39% | -5% | -1 | . | . | .
CCOC(=O)OCC(=O)C1(O)CCC2C3CCC4=CC(=O)CCC4(C)C3C(O)CC21C (stereo unspecified) | 4% | 0.21µM* | -6% | . | 1% | -6 | 1% | 4% | .
COC(=O)CCCn1c(-c2ccc(C)cc2)c(C)n2c3c(=O)n(C)c(=O)n(C)c3nc12 | -1% | -27% | -10% | -3% | 2% | . | . | . | .
COc1ccc(NC(=O)CCSc2nc(-c3ccco3)cc(C(F)(F)F)n2)cc1OC | 1% | -8% | -10% | -2% | 20% | . | . | . | .
Cc1cccc(OCC(=O)Nc2ccc(-c3nc4cc(C)ccc4o3)c(O)c2)c1 | 5% | -8% | -4% | -54% | -18% | . | . | . | .
CN(C)c1ccc(/C=C/c2cccc[n+]2[O-])cc1 | 0% | 10% | -6% | -53% | . | 3 | . | . | .
COc1ccc(CNC(=O)C(CC(C)C)NS(=O)(=O)c2ccc3c(c2)oc(=O)n3C)cc1 (stereo unspecified) | 0% | 11% | -7% | -24% | -25% | . | . | . | .
CCn1nc(C)c(NC(=O)/C=C/c2cnn(C)c2C)c1C | 0% | -18% | -18% | -2% | 0% | -1 | . | . | .
CC1CN(c2ccc(C(F)(F)F)cc2[N+](=O)[O-])CCN1S(C)(=O)=O (stereo unspecified) | 0% | ? | -9% | -3% | 30% | -4 | . | . | .
COc1cc(NC(=O)c2cccs2)c(OC)cc1NC(=O)CCC(=O)Nc1ccc2ncccc2c1 | 0% | 5.8µM* | -3% | 14% | . | 0 | -13% | 2% | -11%
CC(C)N(C(=O)[C@H]1C[C@H](CC(=O)NCC23CC4CC(CC(C4)C2)C3)C(=O)N2CCc3c([nH]c4cc(-c5ccco5)ccc34)[C@]12C)C(C)C | -1% | ? | -21% | . | 5% | -1 | . | . | .
CCc1nnc(N/N=C/c2ccc(N3CCC(C)CC3)c([N+](=O)[O-])c2)n1N | -3% | -4% | -9% | -18% | . | -2 | . | . | .
CCC(=O)c1ccc(OCc2ccc(C(=O)c3ccccc3)cc2)cc1 | 0% | 7.3µM* | ? | 2% | . | -4 | -2% | -2% | 8.2µM*
COc1ccc(-c2nn3c(=O)cc(CN4CCN(C(=O)c5ccc(C(C)(C)C)cc5)CC4)nc3s2)cc1 | 1% | . | -5% | -5% | -17% | . | . | . | .
CCCC(C)NC(=O)COc1ccc(Sc2ccc(OCC(=O)NC(C)CCC)cc2)cc1 (stereo unspecified) | -1% | 3.7µM* | 0% | 0% | -4% | -2 | 4% | 0% | .

Source: PubChem
